# High-throughput results: PubChem, National Center for Advancing Translational Sciences (NCATS)
# Rows were chosen to be rich in hits. Some 19% of all compounds tested hit in one or more screens of this group.
# IL-1B inflam inh: blocks inflammasome-driven IL-1 beta release; THP-1 LPS/ATP IL-1B secretion, AlphaLISA, 16 h; hits give low values; activity change, % at 57.5 µM; 4.7% of 360,000 active; in the data active = activity change below about -50%; inconclusive = mostly about -30% to -49%
#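 Secreted IL-1B measured by AlphaLISA bead assay after 16 h compound exposure of THP-1 cells; compounds (final up to 57.5 uM) added 1 h before LPS (250 ng/mL) and ATP (1.25 mM) stimulation; lower signal means less secretion.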
# HT1080-NT tox: kills 2HG-producing HT-1080-NT fibrosarcoma cells | 1.6% of 360,000 active | AID 686970 | Potency, µM (doses to about 46.1 µM), without a hit: at the top dose activity, negative = less viability, most hits filed as cytotoxic | HT-1080-NT fibrosarcoma viability, CellTiter-Glo ATP luminescence, 48 h;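 note: NT is the 2HG producing partner of a matched IDH1 knockdown line; potency is the fitted concentration of half-maximal effect; 0% = DMSO-treated cells and -100% = media-only wells without cells; nearly all actives have a fitted effect of over 55% in size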
#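 HT-1080-NT; 750 cells/well; 5% FBS RPMI; 48 h compound, 37 degrees C; CellTiter-Glo luminescence; curve fitting and curve-class assignment.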
# DT40 TDP1 CPT: growth inhibition of DT40 Tdp1-/-;hTDP1 cells with camptothecin (screen for TDP1 inhibitors). chicken DT40 Tdp1-/-;hTDP1 cells + 20 nM CPT, ATP luminescence, 48 h. Potency, µM (highest dose often 46.2 µM), for the others: top-dose activity change, negative = growth inhibition, hits mostly inhibitors. 12% of 420,000 active. AID 686979; note: potency is the fitted concentration of half-maximal effect; nearly all actives have a fitted effect of over 55% in size
#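 Chicken DT40 Tdp1-/- cells complemented with human TDP1, 400 cells/well, exposed to compounds plus 20 nM camptothecin for at least 48 h at 37 C; viability read as ATP content by CellTiter-Glo luminescence.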
# TDP1 cell noCPT: qHTS for Inhibitors of human tyrosyl-DNA phosphodiesterase 1 (TDP1): qHTS in cells in absence of CPT; AID 686978, 2013; Potency, µM (top dose mostly 46.2 µM), inactives show at the highest dose activity change, negative = growth inhibition, actives largely listed as inhibitors; 15% of 420,000 active; DT40 Tdp1-/- hTDP1 cells, no CPT, ATP luminescence, 48 h; note: potency is the fitted concentration of half-maximal effect; nearly all actives have a fitted effect of over 55% in size
#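 Compound effects on proliferation are scored in DT40 Tdp1-/-;hTDP1 cells in the absence of CPT. ATP levels (CellTiter-Glo luminescence) are recorded after a ≥48 hr, 37 °C incubation.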
# HT1080 IDH1KD tx: toxicity to HT-1080 IDH1 knockdown cells (counter line) | Potency, µM (series often up to 46.1 µM), for inactives: top-dose activity, negative = toxicity, actives largely listed as cytotoxic | 2% of 360,000 active | AID 686971 | HT-1080 IDH1 knockdown viability, ATP luminescence, 48 h;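 note: potency is the fitted concentration of half-maximal effect; 0% = DMSO wells and -100% = cell-free medium wells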
#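 Knockdown cells (IDH1KD HT-1080) received compounds 2 h after plating at 750 cells/well and were kept 48 h at 37 °C in 5% FBS RPMI. A CellTiter-Glo luminescence read gave % activity for curve fitting.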
# ELG1 repair inh: blocks ELG1-dependent DNA repair in HEK293T cells; HEK293T ELG1-luciferase reporter, luminescence, 16 h; DNA damage induced by 5-fluorouridine; Potency, µM (doses to about 46.1 µM), for the others: at the highest dose activity change, negative = inhibition, hits mostly inhibitors; 2.3% of 330,000 active; AID 504467; note: potency is the fitted concentration of half-maximal effect; nearly all actives have a fitted effect of over 55% in size
#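 DMSO vehicle served as the neutral condition. Each well held 2,000 cells given 5-fluorouridine plus compound; after 16 hr at 37 °C/5% CO2, ONE-Glo was added and luciferase measured 30 min later.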
# Starred values were filed as active, the others as inactive; ? = inconclusive; · = not tested or not shown; [ ] = another dose, or the depositor's remark. Unless noted, calls come from the whole dose curve; as a rule, active = well fitted curve in the direction sought with a large enough effect; inconclusive = small, poorly fitted or top-dose-only effect, or another doubt; inactive = no such curve, though single readings can be large; an effect the other way counts as inactive or inconclusive. Unless noted, % is set by controls: 0 for no effect and ±100 for the full control effect.
SMILES,IL-1B inflam inh,HT1080-NT tox,DT40 TDP1 CPT,TDP1 cell noCPT,HT1080 IDH1KD tx,ELG1 repair inh
Cc1ccccc1-n1c(=O)c2c3c(sc2n2cnnc12)CCCC3,·,·,15µM*,16µM*,·,·
COCCCn1c(C)cc(C(=O)CN2c3cccc4cccc(c34)S2(=O)=O)c1C,?,-2%,29µM*,16µM*,-6%,-19%
CC(=O)Nc1ccc(S(=O)(=O)Oc2cccc(N3C(=O)C4CC=CCC4C3=O)c2)cc1 (stereo unspecified),51,4%,?,21µM*,-1%,23µM*
Cc1noc(C)c1-c1cc(NCCN2CCOCC2)ncn1,·,·,0%,-25%,·,·
CCSc1nnc(NC(=O)CSc2nc3c(c(=O)n2CC)SC(C)C3)s1 (stereo unspecified),53,2%,13µM*,8.2µM*,3%,?
N#CCN1C(=O)NC2(CCCc3sccc32)C1=O (stereo unspecified),6,-4%,1%,-3%,11%,18%
CSCC[C@H](NC(=O)[C@@H]1CSC2c3ccccc3C(=O)N21)C(=O)NCc1ccco1 (stereo partly specified),4,11%,-13%,0%,20%,-1%
O=C(C1CCN(S(=O)(=O)c2ccccc2F)CC1)N1CCN(Cc2ccc3c(c2)OCO3)CC1,-12,-11%[9.24 µM],21µM*,?,0%,?
Cn1c(SCC(=O)Nc2nc3ccccc3s2)ncc(C(=O)Nc2ccccc2)c1=O,·,·,0%,1%,·,·
Nc1nc(C(c2ccccc2)c2ccccc2)cs1,-7,-22%,?,?,-12%,7%
S=C(NCCc1ccccc1)NC1CCCCCC1,6,-8%,18µM*,?,-24%,?
Cc1nc2cnc(N(C)C)nc2n(CCC#N)c1=O,·,·,10%,30%,·,·
CC(NC(=O)CN1C(=O)NC2(CCCCCC2)C1=O)c1ccccc1 (stereo unspecified),-13,-3%,-27%,-19%,-6%,12%
CCCCC(=O)Nc1ccc(C)c(S(=O)(=O)N2CCCCCC2)c1,-64*,-17%,?,?,-9%,-10%
COc1ccccc1CCNC(=O)C1CCN(c2nnc(C)c3c(C)n(-c4ccc(C)cc4)nc23)CC1,-10,-4%,4.6µM*,2.9µM*,1%,?
O=S(=O)(N/N=C/c1c(F)cccc1Cl)c1ccccc1,-4,2%,?,?,5%,4%
Cc1cc(Cl)ccc1OC(C)C(=O)NCCCn1ccnc1 (stereo unspecified),-9,7%,6%,-19%,-2%,-29%
COc1ccccc1OCC(=O)N(Cc1cccs1)C1CCS(=O)(=O)C1 (stereo unspecified),·,·,6%,2%,·,·
c1ccc(-c2nnc(C(c3ccccc3)c3ccccc3)o2)cc1,-9,-1%,26µM*,18µM*,0%,15%
Cn1c2ccccc2c2cnn(CC(=O)NCCCN3CCCCC3)c(=O)c21,·,·,15%,-24%,·,·
CCN1CCN(c2nc3ccccc3nc2C(C#N)C(=O)OCc2ccccc2)CC1 (stereo unspecified),-10,-16%,23µM*,?,-19%,18µM*
COc1ccc(CCCNC(=O)C2CCC(=O)N(CC3CCCCC3)C2)cc1 (stereo unspecified),-6,-6%,16µM*,18µM*,-15%,20%
Cc1ccc(S(=O)(=O)N/N=C\c2cccnc2)cc1,5,19%,-21%,-4%,-4%,9%
O=C(Nc1ccc(N2CCCC2)cc1)C(c1ccccc1)c1ccccc1,-17,0%,?,?,3%,5%
CCN(CC)CCCNC(=O)c1cn(CC)c2ccc(S(=O)(=O)N3CCC(C)CC3)cc2c1=O,·,·,1%,?,·,·
SMILES,IL-1B inflam inh,HT1080-NT tox,DT40 TDP1 CPT,TDP1 cell noCPT,HT1080 IDH1KD tx,ELG1 repair inh
CC1CC2(CCCCC2)Nc2ccc3ccccc3c21 (stereo unspecified),30,2%,21µM*,?,-6%,-3%
O=C(Nc1ccc2nc(SCC(=O)N3CCCC3)sc2c1)c1cccc(Br)c1,·,·,?,16µM*,·,·
Cc1cccc(C(=O)N[C@H](C(=O)Nc2nc3ccc(S(C)(=O)=O)cc3s2)C(C)C)c1,?,-23%,?,?,?,1%
COC(=O)N/N=C(\C)c1cccs1,-6,1%,-7%,-6%,-7%,?
CSc1ccc(CN2CCC(n3nccc3NC(=O)CCCc3ccccc3)CC2)cc1,?,?,23µM*,?,?,-16%
O=C(Cc1n[nH]c(=O)c2ccccc12)OCC(=O)c1ccc(F)cc1,9,0%,-1%,-6%,8%,-4%
CCOc1ccc(CCNC(=O)C2CCCN(S(=O)(=O)N3CC(C)CC(C)C3)C2)cc1OCC (stereo unspecified),6,7%,?,?,17%,-8%
CCOc1ccc(Nc2nc(C)c(NC(=O)c3cccc(F)c3)c(Nc3ccc(OCC)cc3)n2)cc1,·,·,0.65µM*,0.52µM*,·,·
CCN(CC(=O)Nc1cccc(S(=O)(=O)N(C)c2ccccc2)c1)Cc1cccs1,-9,-8%,?,?,-3%,?
CC[N+]1(CC(=O)c2ccc(OC)cc2)CCCCC1,·,·,10%,-14%,·,·
OC(c1ccc(OCc2ccccc2)cc1)c1nnc(-c2ccccc2)o1 (stereo unspecified),-8,-28%,21µM*,16µM*,-27%,-5%
Cc1ccc(C(=O)N/C(=C\c2ccccc2F)c2nc(=S)[nH][nH]2)cc1,-1,-2%,21µM*,?,-2%,?
COc1ccc(Cc2c(C(C)(C)C)nc3ccc(C)cn23)c(C)c1,-14,?,15µM*,13µM*,?,·
Cn1cnc(S(=O)(=O)N2CCCCC2c2cc(C(=O)NCc3ccc(Cl)c(Cl)c3)no2)c1 (stereo unspecified),-12,?,?,6.5µM*,-33%,·
COCCNc1nc(NCCCN2CCCC2=O)c2sccc2n1,0,15%,-3%,-6%,0%,·
COc1ccc(N2CCN(C(=O)Cc3csc(NC(=O)Nc4ccccc4OC)n3)CC2)cc1,-18,-11%,16µM*,16µM*,-11%,16µM*
Cc1ccc2nc(-c3cccc(N)c3)[nH]c2c1,-4,?,15µM*,?,?,?
